HCMV inh = inhibitors of human cytomegalovirus; activity change, negative = inhibition, % at 57.5 µM; 4.5% of 410,000 active; HFF cells, HCMV-luciferase reporter, 72 h; active compounds read low; in the data active = activity change below about -60%; inconclusive = no clear call, values can overlap the other calls; inactive = above about -39%
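Screen run at 2 compound doses on HFFs infected with reporter HCMV, MOI 1 PFU/cell. Luciferase activity from cell lysates at 72 h post infection gave inhibition relative to buffer-only and Salinomycin wells.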
HCV inhibitor = blocks hepatitis C virus; Huh7.5.1 HCVcc-Cre infection, luciferase reporter, 44 h; Potency, µM (highest dose often 41.8 µM), for inactives: at the highest dose activity change, negative = inhibition, most hits filed as inhibitors; 3.4% of 340,000 active; AID 651820; note: potency is the fitted concentration of half-maximal effect
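Infectious HCV cell culture screen: compound-treated cells (1,000/well, pre-plated 4 h) are infected with HCVcc-Cre at roughly 0.5 moi and grown 44 h. Infection is quantified by luciferase signal after 15 min substrate incubation at room temperature.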
Vaccinia mCherry = inhibitors of vaccinia virus infection (mCherry reporter signal); Vaccinia virus mCherry reporter infection, fluorescence; Potency, µM (top dose mostly 36.5 µM), for inactives: at the highest dose activity change, negative = inhibition, usual class: inhibitors; 0.63% of 310,000 active; AID 720579; calls by dose curve; tested in A549 cells; note: potency is the fitted concentration of half-maximal effect; nearly all actives have a fitted effect of over 35% in size
Sm TGR inh = blocks Schistosoma mansoni thioredoxin glutathione reductase; Q962Y6; purified TGR, DTNB reduction, TNB absorbance 405 nm; Potency, µM (series often up to 114 µM), for the others: at the highest dose activity change, negative = inhibition, most hits filed as inhibitors; 3% of 360,000 active; note: potency is the fitted concentration of half-maximal effect; nearly all actives have a fitted effect of over 60% in size
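First, TGR (20 nM dispensed) and NADPH were mixed with compound. Second, a 15 min room-temperature incubation followed. Third, further NADPH and then DTNB were added to start the reaction. Finally, TNB absorbance was monitored kinetically.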
FMDV inh = foot and mouth disease virus antiviral activity. Potency, µM (top dose mostly 57.9 µM), inactives show at the highest dose activity change, negative = inhibition, most hits filed as inhibitors. 1.2% of 410,000 active. FMDV antiviral cell-based qHTS; calls by dose curve; tested in HEK293T cells; note: read-out not given here; potency is the fitted concentration of half-maximal effect; nearly all actives have a fitted effect of over 45% in size
Vaccinia Venus = vaccinia inhibition (Venus reporter); AID 720580; 0.46% of 330,000 active; Vaccinia virus Venus reporter expression, fluorescence; Potency, µM (series often up to 36.5 µM), for the others: top-dose activity change, negative = inhibition, actives largely listed as inhibitors; calls by dose curve; tested in A549 cells; note: potency is the fitted concentration of half-maximal effect; nearly all actives have a fitted effect of over 30% in size
* hit, by the source's call; i = inactive; ? = inconclusive; / = not tested or not shown; [ ] = another dose, or the depositor's remark. Only some compounds are listed: those with a hit (about 9.3% of all), similar ones and a draw of the others. Unless noted, calls come from the whole dose curve; as a rule, active = well fitted curve in the direction sought with a large enough effect; inconclusive = small, poorly fitted or top-dose-only effect, or another doubt; inactive = no such curve, though single readings can be large; an effect the other way counts as inactive or inconclusive. % is set by controls: 0 for no effect and ±100 for the full control effect.

SMILES	HCMV inh	HCV inhibitor	Vaccinia mCherry	Sm TGR inh	FMDV inh	Vaccinia Venus
CC(=O)c1ccc(NC(=O)C(C)Sc2nnc(-c3ccncc3)n2C2CC2)cc1 (stereo unspecified)	-63.8*	7.8%	-19.6%	/	-23.4%	-9.9%
CC1=C(C#N)C(c2ccc(O)cc2)C2=C(CCCC2=O)N1 (stereo unspecified)	-7.4	9.7%	i	0.2%	-19.3%	-6.3%
FC(F)(F)COc1nc(N/N=C/c2cccnc2)nc(N2CCCCC2c2ccccn2)n1 (stereo unspecified)	-71.7*	?	i	-1.1%	-13.7%	-9.9%
Cc1nc(-c2ccccn2)nc(N(C)c2ccccc2)c1Cl	-61.2*	10µM*	/	-4.8%	-8.4%	/
CCOC(=O)C1CCCN(C(=O)c2cccc(Cl)c2)CC1 (stereo unspecified)	2.3	/	11.4%	/	-5.1%	0.3%
Cc1ccc(Cl)cc1N1CCN(C(=O)C(=O)N2CCCCC2)CC1	?	8.3%	-0.4%	-4.6%	-27.0%	-2.9%
Cc1cccc(OCCCCCn2ccnc2)c1C	-80.8*	?	/	-24.0%	-15.9%	/
CCc1c(C(=O)c2ccc(Cl)cc2)oc2c(C)c3oc(=O)cc(C)c3cc12	/	0.8%	/	-5.1%	0.0%	-11.4%
CCn1cc(CN2CCCC(C(=O)Nc3cccc(-c4cc5ccccc5[nH]4)c3)C2)c(C)n1 (stereo unspecified)	5.3	?	-26.9%	-13.4%	-13.8%	-27.9%
O=C(CN(C(=O)CCC(=O)Nc1nccs1)c1cccc(F)c1)NCc1ccc(F)cc1	-25.3	2.4%	-0.8%	-4.5%	4.3%	-6.6%
Cc1ccc(-n2ncc3c(SCc4ccccc4)ncnc32)cc1	-62.9*	37.4%	i	-14.3%	4.1%	-10.7%
CS(=O)(=O)c1ccc(NC(=O)c2cccc(S(=O)(=O)N3CCN(Cc4ccccc4)CC3)c2)cc1	?	10µM*	?	6.7%	?	-26.4%
CCN(CC)C(=O)[C@H]1C[C@H](CC(=O)NCc2cccc(C(F)(F)F)c2)C(=O)N2CCc3c([nH]c4cc(-c5ccco5)ccc34)[C@]12C	/	?	11.2µM*	/	?	11.2µM*
COc1ccc(C(C)(C)C)cc1S(=O)(=O)n1ccnc1C	-69.7*	-29.9%	-8.6%	1.4%	46.5%	4.9%
COc1ccc(N(C)S(=O)(=O)c2cccc(C(=O)NC3CCCCCC3)c2)cc1	-7.1	?	-27.5%	-5.5%	?	-6.3%
Cc1ccc(CCNC(=O)CN2C(=O)COc3ccc(S(=O)(=O)N4CCC(C)CC4)cc32)cc1	?	?	-15.6%	-0.8%	-1.3%	-15.3%
O=C1CCN(Cc2ccccc2)CCN1CCO	?	31.8%	i	3.4%	-5.2%	-13.4%
CC(C)CCN1CCN(C2CCN(c3ccc4c(c3)OCO4)CC2)CC1CCO (stereo unspecified)	-6.8	5.3%	-9.8%	46.9%	-11.8%	-20.4%
CC(=O)N1CCN(C2=Nc3cccc4cccc2c34)CC1	-3.3	11.2µM*	0.9%	11.3%[11.4 µM]	/	8.0%
Cc1[nH]n(-c2ccccc2)c(=O)c1/C=N/NC(=O)c1ccc(O)cc1O	/	6.1%	/	50.2%	15.5%	/
CCN(CC)S(=O)(=O)c1ccc2c(c1)NC(=O)C1CCCN21 (stereo unspecified)	-21.9	-1.7%	/	?	-17.2%	/
CC(C)(C)OC(=O)N1CCN(c2ccc(CNC(=O)c3ccc(Cl)cc3)cc2)CC1	-95.2*	?	/	-26.7%	25.1µM*	/
CCOc1ccc(CNC(=O)CCCn2nc(C)c3sc4ccccc4c3c2=O)cc1	-22.2	/	-20.0%	0.2%	-4.6%	-19.4%
COc1ccc(C)cc1-n1c(SCC(=O)NCC2CCCO2)nc2c([nH]c3ccccc32)c1=O (stereo unspecified)	-17.0	8.91µM*	-0.8%	-2.4%	-15.7%	-17.0%
Cc1cc([N+](=O)[O-])ccc1NC(=O)Nc1ccc(F)cc1F	?	3.55µM*	i	-9.5%	?	-16.0%
SMILES	HCMV inh	HCV inhibitor	Vaccinia mCherry	Sm TGR inh	FMDV inh	Vaccinia Venus
CCOc1cc(C(=S)N2CCOCC2)ccc1OS(=O)(=O)c1ccc(OC)cc1	-37.0	?	-23.3%	0.0%	-17.4%	-6.4%
CCOC(=O)c1oc2ccccc2c1COC(=O)CNC(=O)c1ccccc1OC	-21.2	?	-14.2%	-6.0%	-4.4%	-11.8%
COc1cc(CN2CCN(CC#Cc3ccccc3)CC2CCO)cc(OC)c1 (stereo unspecified)	95.0	11.6%	/	?	-6.3%	/
Cc1cccn2c(=O)c3cc(C#N)c(=NC(=O)c4ccco4)n(Cc4ccco4)c3nc12	-27.1	?	-6.1%	?	-19.7%	-9.8%
O=C(CN(C(=O)CCC(=O)Nc1nccs1)c1cccc(F)c1)NCCc1ccccc1	-88.3*	?	-2.0%	0.7%	-3.9%	-7.3%
O=C(N/N=C/c1ccc(N2CCOCC2)o1)c1cccc(F)c1	53.5	-5.4%	/	10µM*	-0.4%	/
O=C(NCc1ccccc1)N1CCC(CO)(CCc2ccccc2)CC1	14.6	-9.1%	i	12.1%	-16.5%	-11.7%
COc1cc(C#Cc2c(-c3cncn3C)n(C)c3ccc(-c4cc(OC)c(OC)c(OC)c4)cc23)cc(OC)c1	-2.7	11.2µM*	?	/	-11.2%	11.2µM*
Cc1cccc(OCCC(=O)Nc2ccc(C)c(S(=O)(=O)N3CCCCC3)c2)c1	-64.5*	3.16µM*	?	-1.6%	-8.6%	?
CN1CCN(c2ccccc2NC(=O)c2ccc(-c3cccc(Cl)c3)o2)CC1	26.6	?	?	-5.4%	?	?
COc1ccc(Nc2nc(-c3sc(C)nc3C)cs2)cc1	?	8.91µM*	/	-21.0%	?	/
Cc1cccc(NC(=S)N=Nc2c(O)n(CN3CCOCC3)c3ccccc23)c1C	-77.2*	-4.0%	/	8.2%	?	/
CCc1cc(Cn2nc(-c3ccccc3)cc2C(=O)NCc2cccc(Br)c2)on1	?	3.16µM*	-7.4%	/	-4.0%	-23.2%
C[C@H](CCCC/C=C/C(=O)O)O[C@@H]1O[C@@H](C)[C@H](O)C[C@H]1O	3.4	37.2%	i	56.2µM*	-4.7%	-9.5%
COc1ccc(NC(=O)CN2CCN(S(=O)(=O)c3ccc(Cl)cc3)CC2)cc1Cl	47.1	-3.8%	/	4.5%	-21.8%	?
Cc1cc(C(C)(C)C)cc(C)c1COC(=O)CN1C(=O)NC2(CCCC2)C1=O	2.4	-16.7%	/	-1.1%	-21.7%	/
CCCNC(=O)C(Cc1ccc(C(F)(F)F)cc1)NC(=O)c1ccc2ccccc2n1 (stereo unspecified)	?	-1.3%	i	-4.5%	-24.2%	-25.4%
Cc1ccc(CSc2ncnc3c2cnn3-c2ccccc2)cc1	-16.4	0.5%	-14.4%	-0.5%	-12.4%	-8.7%
C[C@H](NC(=O)c1nc[nH]c1C(=O)NCCCCCNC(=O)OC(C)(C)C)c1ccccc1	-36.1	?	?	-0.4%	39.8µM*	?
